Experimental data published in PubChem BioAssay (NCI).
The panel holds about 79,000 compounds, 15% with a hit somewhere; the sample as a whole holds those more often. Calls of active or inactive are those of the source. Rule as the data show it: active = growth inhibition above about 70%; inactive = the rest.

Tests used:
[1] = NCI Yeast Anticancer Drug Screen. Data for the rad50 strain (AID 155);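 also: 0% = growth of vehicle-only cultures of the same strain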; settings: S. cerevisiae rad50 strain growth inhibition, hits give high values
Procedure, shortened: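 Genetically altered yeast (DNA repair pathway); compound treatment; growth inhibition vs vehicle ctrl.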

[2] = NCI Yeast Anticancer Drug Screen. Data for the mec2-1 strain (AID 157); settings: S. cerevisiae mec2-1 strain, hits give high values
Procedure, shortened: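 Strain: mec2-1 (DNA repair/cell cycle alteration). Compound exposure, then growth measured; inhibition expressed relative to vehicle.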

[3] = NCI Yeast Anticancer Drug Screen. Data for the sgs1 mgt1 strain (AID 161);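 also: 0% = growth of cultures given vehicle only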; settings: S. cerevisiae sgs1 mgt1 strain, hits give high values
Procedure, shortened: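 Inhibition of yeast growth, normalised to vehicle-treated controls, is reported for a strain bearing genetic alterations in DNA damage repair.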

[4] = NCI Yeast Anticancer Drug Screen. Data for the cln2 rad14 strain (AID 165);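 also: 0% = growth equal to vehicle treated cultures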; settings: S. cerevisiae cln2 rad14 strain, hits give high values
Procedure, shortened: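 Compounds are applied to the cln2 rad14 yeast strain, and growth is then compared with that of vehicle-treated cultures to give inhibition.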

[5] = NCI Yeast Anticancer Drug Screen. Data for the bub3 strain (AID 167); settings: S. cerevisiae bub3 mutant strain, hits give high values
Procedure, shortened: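 Yeast carrying a defined mutation is treated with each compound, and growth is compared with that of vehicle-exposed cells to give inhibition.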

[6] = NCI Yeast Anticancer Drug Screen. Data for the mlh1 rad18 strain (AID 175); settings: S. cerevisiae mlh1 rad18 strain growth inhibition, hits give high values
Procedure, shortened: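 Read-out is yeast growth inhibition, calculated against vehicle-only controls. The compound was applied to a strain engineered with DNA damage repair alterations.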

[7] = at 5.0 µM (retest, dose inferred, filed as 0.5)
[8] = at 50.0 µM (retest, dose inferred, filed as 5.0)

Measured: growth inhibition

COc1ccc2nc(N/N=C/c3ccccn3)cc(C)c2c1
active: [1]; at 50.0 µM 98.7% | [2]; at 50.0 µM 98.1% | [3]; at 50.0 µM 99.2% | [4]; at 50.0 µM 96.5% | [5]; at 50.0 µM 98.3% | [6]; [8] 75% | [6]; at 50.0 µM 99%
inactive: [1]; [7] 10% | [1]; [8] 56% | [2]; [7] -3% | [2]; [8] 62% | [3]; [7] 0% | [3]; [8] 57% | [4]; [7] 3% | [4]; [8] 40% | [5]; [7] 4% | [5]; [8] 58% | [6]; [7] 19%

CC(C)N1C(=O)c2ccccc2S1(Cl)c1ccccc1 (stereo not given)
inactive: [1]; [7] 2% | [1]; [8] 0% | [2]; [7] -6% | [2]; [8] 6% | [3]; [7] 4% | [3]; [8] -3% | [4]; [7] -2% | [4]; [8] 2% | [5]; [7] -7% | [5]; [8] -6% | [6]; [7] -2% | [6]; [8] 4%
active: [1]; at 50.0 µM 97.5% | [2]; at 50.0 µM 96.8% | [3]; at 50.0 µM 94.5% | [4]; at 50.0 µM 88.2% | [5]; at 50.0 µM 98.5% | [6]; at 50.0 µM 98.3%

Nc1ncc2ccccc2c1-c1ccc(NC(=O)CCCl)cc1
inactive: [1]; [7] -1% | [1]; [8] 36% | [2]; [7] -3% | [2]; [8] 40% | [2]; at 50.0 µM 14.8% | [3]; [7] -2% | [3]; [8] 39% | [3]; at 50.0 µM 31.6% | [4]; [7] -1% | [4]; [8] 23% | [4]; at 50.0 µM -4.85% | [5]; [7] 6% | [5]; [8] 59% | [5]; at 50.0 µM 21.6% | [6]; [7] -2% | [6]; [8] 55% | [6]; at 50.0 µM 45%
active: [1]; at 50.0 µM 70%

CC1(c2ccc(S(=O)(=O)c3ccccc3)cc2)OC(=O)C=CC1=O (stereo not given)
inactive: [4]; [7] 44%
active: [1]; [7] 82% | [1]; [8] 100% | [1]; at 50.0 µM 99.2% | [2]; [7] 92% | [2]; [8] 99% | [2]; at 50.0 µM 99.5% | [3]; [7] 94% | [3]; [8] 99% | [3]; at 50.0 µM 99.5% | [4]; [8] 98% | [4]; at 50.0 µM 99.2% | [5]; [7] 94% | [5]; [8] 99% | [5]; at 50.0 µM 99.5% | [6]; [7] 97% | [6]; [8] 99% | [6]; at 50.0 µM 99.5%

O=S(=O)(CC(Br)CCl)c1ccccc1 (stereo not given)
inactive: [1]; [7] 2% | [1]; at 50.0 µM 15.1% | [2]; [7] 2% | [2]; [8] 55% | [2]; at 50.0 µM 31.3% | [3]; [7] -1% | [3]; [8] 46% | [3]; at 50.0 µM 40.5% | [4]; [7] 4% | [4]; [8] 17% | [4]; at 50.0 µM -62.6% | [5]; [7] 5% | [5]; [8] 38% | [5]; at 50.0 µM 54.8% | [6]; [7] 13% | [6]; at 50.0 µM 57%
active: [1]; [8] 72% | [6]; [8] 76%

COC(=O)c1cn(NS(=O)(=O)c2ccc(OC)cc2)cc1C(=O)OC
inactive: [1]; [7] -6% | [1]; [8] 8% | [1]; at 50.0 µM 16.4% | [2]; [7] -5% | [2]; [8] 4% | [2]; at 50.0 µM 6.65% | [3]; [7] -6% | [3]; [8] 14% | [3]; at 50.0 µM 29.8% | [4]; [7] -1% | [4]; [8] 0% | [4]; at 50.0 µM 33.9% | [5]; [7] -5% | [5]; [8] 8% | [5]; at 50.0 µM -1.9% | [6]; [7] -5% | [6]; [8] 6% | [6]; at 50.0 µM 20.9%

CC(C)/C(Cl)=N\OC(=O)Nc1cccc(F)c1
inactive: [1]; [7] 14% | [1]; [8] 65% | [1]; at 50.0 µM -5.85% | [2]; [7] -7% | [2]; [8] 45% | [2]; at 50.0 µM 63% | [3]; [7] -6% | [4]; [7] 41% | [4]; [8] 28% | [4]; at 50.0 µM 25.9% | [5]; [7] -13% | [5]; at 50.0 µM 69.7% | [6]; [7] -3% | [6]; [8] 28% | [6]; at 50.0 µM 50.8%
active: [3]; [8] 96% | [3]; at 50.0 µM 82.9% | [5]; [8] 82%

NC1C(=O)C2CCCCC2C(=O)C1C(=O)c1ccccc1 (stereo not given)
active: [5]; at 50.0 µM 73.9%
inactive: [1]; [7] -2% | [1]; [8] 28% | [1]; at 50.0 µM -0.5% | [2]; [7] 4% | [2]; [8] 17% | [2]; at 50.0 µM 16.4% | [3]; [7] -1% | [3]; [8] -6% | [3]; at 50.0 µM 23.4% | [4]; [7] 1% | [4]; [8] 10% | [4]; at 50.0 µM -55.4% | [5]; [7] 5% | [5]; [8] 49% | [6]; [7] 3% | [6]; [8] 24% | [6]; at 50.0 µM 48.1%

CCOC(=O)C(C)(C)Oc1ccc2c(=O)cc(-c3ccccc3)oc2c1
active: [1]; [8] 95% | [1]; at 50.0 µM 85.5% | [2]; [8] 96% | [2]; at 50.0 µM 93% | [3]; [8] 95% | [3]; at 50.0 µM 93.4% | [4]; [8] 96% | [4]; at 50.0 µM 92.5% | [5]; [8] 97% | [5]; at 50.0 µM 92.5% | [6]; [8] 94% | [6]; at 50.0 µM 89.9%
inactive: [1]; [7] -8% | [2]; [7] -28% | [3]; [7] -43% | [4]; [7] 6% | [5]; [7] -17% | [6]; [7] -56%

O=C(NC[N+]12CCO[B-]1(c1ccc(Br)cc1)OCC2)c1ccccc1O (stereo not given)
inactive: [1]; [7] 10% | [1]; [8] 48% | [1]; at 50.0 µM 65.2% | [2]; [7] 11% | [2]; [8] 43% | [2]; at 50.0 µM 56.2% | [3]; [7] 23% | [3]; [8] 51% | [3]; at 50.0 µM 60.2% | [4]; [7] -4% | [4]; [8] 38% | [4]; at 50.0 µM 21.3% | [5]; [7] 26% | [5]; [8] 63% | [5]; at 50.0 µM 61.5% | [6]; [7] 24%
active: [6]; [8] 72% | [6]; at 50.0 µM 87.9%
